From PubChem BioAssay (NCI)
The panel holds about 83,000 compounds, 20% with a hit somewhere; the sample as a whole holds those more often.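 96-well plates, one dose, 48 hours. Percent growth reported; active if below 10.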 Active and inactive are the calls of the source.

tested on: U251 CNS; assay: NCI-60 one-dose screen, 48 h (100 = growth as untreated, 0 = no growth, -100 = all killed); conditions: 10 µM unless noted
Protocol: Growth inhibition of the U251 human tumor cell line is measured as a screen for anti-cancer activity. Cells are grown in 96 well plates and exposed to the test compound for 48 hours. Compounds are tested at a single concentration, which is 10^-5 M for most compounds. The reported endpoint is percent growth (GI% or GIPRCNT), where numbers from 0 - 100% represent growth inhibition, and numbers from -100% - 0 represent cell death. For example, a value of 40 represents 60% growth inhibition. A value of 0 means no net growth occurred over the course of the experiment. A value of -40 indicates 40% of cells at the beginning of the experiment died by the end of the experiment. A value of -100 means all cells are dead at the end of the experiment.
NCI-60 Human Tumor Cell Lines Screen was performed using the standard one-dose NCI protocol, which is described in more detail at https://dtp.cancer.gov/discovery_development/nci-60/default.htm.
Compounds with GIPRCNT values below 10 were considered active. Activity score was based on GIPRCNT using the following formula: […]
Score is 0 for GIPRCNT values of 100 or above, 50 for GIPRCNT values of 0, and 100 for GIPRCNT values of -100.

Q: How did the growth turn out when `CN(C)CCN(C)c1ccc2ncc(C#Cc3cncc(C(=O)Nc4ccc(CN5CCN(C)CC5)c(C(F)(F)F)c4)c3)n2n1` was run?
A: 64.1% (inactive)

Q: `CS(=O)(=O)Nc1cc(-c2ccc3ncc(C#N)c(NCc4ccccc4)c3c2)cnc1Cl` was tested. Which growth did it give?
A: 11.1% (inactive)

Q: Which growth does the source give for `N#Cc1c(NC(=O)c2cccc(C(F)(F)F)c2F)sc2c1CCC(=O)C2` here?
A: 0.119% (active)

Q: How did the growth turn out when `Cc1nc(-c2ccccc2O)ccc1C(=O)N=Nc1c(O)[nH]c2ccc(Br)cc12` was run?
A: 103% (inactive)

Q: With `Cc1cc(-c2ccc(Cl)cc2)n(Cc2nnc(SCC(=O)Nc3ccc(S(N)(=O)=O)cc3)n2-c2ccc([N+](=O)[O-])cc2)n1` as the molecule, how does the growth read?
A: 88.4% (inactive)

Q: Which growth does the source give for `CCc1cccc2c3c(sc12)C(c1ccc(OC)cc1)C(C#N)=C(/N=C/c1ccc(Cl)cc1)O3` (stereo not given) here?
A: 20.1% (inactive)

Q: How did the growth turn out when `O=C(NNc1nc2cc(F)c(F)cc2n2c(CN3CC4CNCC4C3)ccc12)c1ncccn1` (stereo not given) was run?
A: 17.3% (inactive)

Q: How did the growth turn out when `CCCn1cnc2c(c1=N)C(c1ccc(OC)cc1)c1sc3c(CC)cccc3c1O2` (stereo not given) was run?
A: 20.5% (inactive)

Q: With `COC(=O)C(Cc1ccccc1)Nc1nc(NC(Cc2ccccc2)C(=O)OC)nc(N2CCOCC2)n1` (stereo not given) as the molecule, how does the growth read?
A: 105% (inactive)

Q: How did the growth turn out when `N/C(=N\C(N)=N\c1nc2ccccc2s1)c1ccncc1Cl` was run?
A: 31.8% (inactive)

Q: How did the growth turn out when `NC(=O)c1c(NC(=O)c2ccccc2C(F)(F)F)sc2c1CCC(=O)C2` was run?
A: 14.3% (inactive)

Q: With `O=C(CSc1nc2ccccc2c(=O)n1-c1ccccc1)Nc1cccc(C(=O)/C=C/c2ccccc2)c1` as the molecule, how does the growth read?
A: 71.2% (inactive)

Q: Which growth does the source give for `COc1ccc(C2CC(c3cccc(Nc4nc(Cl)nc5cc(OC)c(OC)cc45)c3)=Nc3c(N)nc(N)nc3N2)cc1` (stereo not given) here?
A: 16.9% (inactive)

Q: `CCNC(=O)N1CCc2cc(OC)c(OCCc3ccc(OC)nc3)cc2C1c1ccc(C)cc1C` (stereo not given) was tested. Which growth did it give?
A: 11.1% (inactive)

Q: `COc1ccccc1NC1=C(Cl)C(=O)c2nc(C)ccc2C1=O` was tested. Which growth did it give?
A: 62.8% (inactive)

Q: How did the growth turn out when `NS(=O)(=O)c1ccc(Nc2nc(SCC(=O)c3ccc(Cl)cc3)nc3c2CCCC3)cc1` was run?
A: 51.3% (inactive)

Q: How did the growth turn out when `O=C(CN1CCN(c2cc(=O)n(-c3ccccc3)c3ccccc23)CC1)Nc1cccc(C(F)(F)F)c1` was run?
A: 71.6% (inactive)

Q: For `Cc1ccc2c(c1)C13C(=C2Br)CCCN1C(=O)c1ccccc13` (stereo not given), which growth is on record?
A: 97.5% (inactive)

Q: `COc1cc(Cn2cc3c(c2)-c2onc(CN4CCOCC4)c2CC3)cc(OC)c1OC` was tested. Which growth did it give?
A: 102% (inactive)

Q: `CNc1ncc2cc(-c3ccc(-c4ncccc4F)cc3Cl)c(=O)n(CC3OCC(N)CO3)c2n1` (stereo not given) was tested. Which growth did it give?
A: 51.8% (inactive)

Q: Which growth does the source give for `Nc1ccccc1NC(=O)c1ccc(NC(=O)C/C=C/c2cccnc2)cn1` here?
A: 15.6% (inactive)

Q: `CS(=O)(=O)Nc1cc(-c2ccc3ncc(C#N)c(NCc4ccccc4O)c3c2)cnc1Cl` was tested. Which growth did it give?
A: 13.6% (inactive)

Q: For `N/C(=N\C(N)=N\c1nc2ccccc2s1)c1cccc(F)c1`, which growth is on record?
A: 94.1% [5 µM] (inactive)

Q: How did the growth turn out when `CN1c2ccccc2Sc2cc(C=C(C#N)C#N)ccc21` was run?
A: 98% (inactive)

Q: `N#Cc1cnc2ccc(-c3cnc4[nH]ncc4c3)cc2c1N1CCc2cc(F)c(Cl)cc21` was tested. Which growth did it give?
A: 20.5% (inactive)

Q: Which growth does the source give for `COc1ccc(NCc2cn(-c3ccc(C(=O)O)cc3)nc2-c2cc(C(F)(F)F)cc(C(F)(F)F)c2)cc1` here?
A: 102% (inactive)

Q: For `C/C(=N\O)[C@H]1C[C@]23CC[C@]4(C)[C@H](CC[C@@H]5[C@@]6(C)CC/C(=N/O)C(C)(C)[C@@H]6CC[C@]54C)[C@H]2[C@H](C)C1(C)OC3`, which growth is on record?
A: 110% (inactive)

Q: Which growth does the source give for `CCCn1cnc2c(c1=N)C(c1ccc(OC)cc1)c1sc3c(C)cccc3c1O2` (stereo not given) here?
A: 20.6% (inactive)

Q: With `CC1(C)CC[C@]2(C(=O)O)CC[C@]3(C)C(=CC[C@@H]4[C@@]5(C)CC/C(=N\OCCC#N)C(C)(C)[C@@H]5CC[C@]43C)[C@@H]2C1` as the molecule, how does the growth read?
A: 107% (inactive)

Q: Which growth does the source give for `COc1ccccc1-n1cc(C#N)c(N)c1C(=O)c1ccc(C)cc1` here?
A: 79.4% (inactive)

Q: `Cc1ccc(-c2nnc(SCc3ccc(O)c4ncccc34)n2-c2ccccc2)cc1` was tested. Which growth did it give?
A: -2.5% (active)

Q: `CCN1CCN(Cc2ccc(C(=O)Nc3ccc(C)c(Oc4ccc(-c5[nH]nc6ncnc(N)c56)cc4)c3)cc2C(F)(F)F)CC1` was tested. Which growth did it give?
A: 89.4% (inactive)

Q: `COc1cc(OC)c(S(N)(=O)=O)cc1C(=O)/C=C/c1ccc(C)cc1` was tested. Which growth did it give?
A: 14.5% (inactive)

Q: How did the growth turn out when `Cc1c(F)cc(C(N)=O)cc1NCC(=O)Nc1ccc([N+](=O)[O-])cc1` was run?
A: 109% (inactive)

Q: How did the growth turn out when `Cc1ccc2c(c1)C(=O)/C(=C/c1cccc(F)c1)S2` was run?
A: 101% (inactive)

Q: With `CC(C)C[C@@H]1N[C@@]2(C(=O)Nc3ccccc32)[C@@H](c2ccc(F)cc2)[C@@H]1C(=O)c1ccc(O)cc1` as the molecule, how does the growth read?
A: 97.1% (inactive)

Q: Which growth does the source give for `CCOC(=O)C1=NNC(c2ccc(Cl)cc2)C1C(=O)N1C(=S)NC(=O)C1CC(C)C` (stereo not given) here?
A: 105% (inactive)

Q: With `O=C(Cn1c(-c2ccccc2)nc2cc(Cl)c(Cl)cc21)N=Nc1c(O)[nH]c2ccc(Cl)cc12` as the molecule, how does the growth read?
A: 93.8% (inactive)

Q: With `O=C(NNc1nc2cc(F)ccc2n2c(CN3CCC(O)C3)ccc12)c1cnccn1` (stereo not given) as the molecule, how does the growth read?
A: 19.9% (inactive)

Q: How did the growth turn out when `COc1cc(OC)c(S(N)(=O)=O)cc1C(C)=O` was run?
A: 105% (inactive)
